From PubChem BioAssay AID651965 (National Center for Advancing Translational Sciences (NCATS), 2013)
Screen size: about 340,000 compounds; about 6,400 (1.9%) were called active. Inconclusive results (about 4%) are left out. The sample holds actives, similar compounds and a random draw of the others, so the mix is not that of the screen. Calls come from the whole dose curve; as a rule, active = well fitted falling curve with a large enough effect; inconclusive = small, poorly fitted or top-dose-only effect; inactive = no such curve, though single readings can be large or run the other way.

These molecules were tested against ATP-dependent Clp protease proteolytic subunit (Bacillus subtilis (strain 168)) (UniProt P80244) (assay: qHTS Assay for Activators of ClpP). Conditions: purified B. subtilis ClpP, FRET peptide cleavage, 20 min; series mostly up to 57.5 µM; activity change, negative = active: at the top concentration.
ATP-dependent Clp protease proteolytic subunit (Bacillus subtilis (strain 168)), sequence (P80244 whole entry, looked up): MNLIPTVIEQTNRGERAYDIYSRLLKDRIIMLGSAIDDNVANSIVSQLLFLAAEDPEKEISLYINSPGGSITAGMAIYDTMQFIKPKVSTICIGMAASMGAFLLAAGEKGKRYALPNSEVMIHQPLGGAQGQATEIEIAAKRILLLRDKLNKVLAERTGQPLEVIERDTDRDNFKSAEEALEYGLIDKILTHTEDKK
In short: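 FRET quenching reversal measured ClpP activation: 10 microg/mL B. subtilis ClpP at pH 8 with the FRET-FV decapeptide, read at 430 nm after 320 nm excitation. The 20-min minus 0-min signal was scaled between DMSO/no-enzyme wells and ADEP (5.8 microM final).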
Note: the source files actives as falling curves though it sought activators and does not explain the sign; nearly all actives have a fitted effect of over 65% in size.
Potency is the fitted concentration of half-maximal effect.

Activity change, negative = active, inactive:
CCOc1cccc2cc(C(=O)OCC(=O)Nc3c(C)cccc3CC)c(=O)oc12 12.9%
Cc1ccnc(NC(=O)c2ccoc2C)c1 0.724%
Nc1ncnc2c1ncn2[C@@H]1O[C@H](C(=O)N2CCSC2)[C@@H](O)[C@H]1O 0.957%
Cc1cc2[nH]ncc2cc1NC(=S)NC(=O)c1ccccc1 8.42%
COCCn1c(=NC(=O)c2ccccc2[N+](=O)[O-])sc2cc(S(C)(=O)=O)ccc21 2.07%
CN(N=O)c1ccc(C=C2c3ccccc3-c3ccccc32)cc1 -1.46%
CCN(C(=O)Nc1cccc2ccccc12)c1ccccc1 4.17%
CC(C)Cc1ccc(-c2cc3nc(NCc4cccc(Cl)c4)ccn3n2)cc1 5.03%
COc1ccccc1CC(=O)Nc1ccc(F)cc1F 2.38%
Cn1c(Nc2ccc(F)cc2)nc2cc(-c3ccsc3)sc2c1=O -19.8%
CC(C)(C(=O)NO)c1ccccc1 -0.655%
NC(c1ccccc1)c1csc(NC(=O)Nc2cccc(C(F)(F)F)c2)n1 (stereo not drawn) -2.47%
CCOc1ccc(CCNC(=O)Cn2nc(CC)n3c(cc4sc(CC)cc43)c2=O)cc1OCC -1.22%
COc1ccc(NC(=O)C2(C)Cc3c(-c4cccc(NC(C)=O)c4)ccnc3O2)cc1OC (stereo not drawn) -7.68%
CN(Cc1cn(Cc2ccc(C(F)(F)F)cc2)nn1)C1CN(Cc2cn(Cc3ccc(C(F)(F)F)cc3)nn2)S(=O)(=O)C1 (stereo not drawn) 2.25%
CCc1nc(N2CCN(C(C)=O)CC2)c2c3c(sc2n1)CCCC3 -4.18%
SCc1nc2ccc(Cl)cc2[nH]1 -5.53%
COc1ccccc1CNc1nc(Nc2ccccc2Cl)c2sccc2n1 -20.5%
O=C(NC(c1ccc(Cl)cc1)c1cnccn1)C1CCN(Cc2ccc(Cl)cc2)CC1 (stereo not drawn) 0.881%
CN1CCN(S(=O)(=O)c2ccc(N3CCN(c4ccccc4O)CC3)c([N+](=O)[O-])c2)CC1 -2.66%
O=C(Nc1ccccc1C(F)(F)F)c1nc(S(=O)(=O)Cc2ccccc2F)ncc1Cl 5.4%
CC(=O)Nc1cccc(-c2cc(NC(C)=O)c3ncc(-c4ccccc4)n3c2)c1 5.02%
O=C(C=CC(=O)Nc1ccc(F)cc1F)Nc1ccc(F)cc1F 0.87%
C=CCn1c(SCc2ccc(C(=O)NCCO)cc2)nc2ccccc2c1=O -1.32%
COC(=O)[C@@]12C[C@@H](CC(=O)N3CCC(c4ccccc4)CC3)C(=O)N(Cc3ccccc3)C1=CCC(C)(C)C2 1.79%
O=C(c1cnn2c1NC(=C1CC1)C=C2C(F)F)N1CCc2ccccc2C1 0.979%
CCOC(=O)C1CCCN(C(=O)c2ccc(N(C)C)cc2)CC1 (stereo not drawn) 0.928%
CCc1ccccc1NC(=O)CN1CCN(C(=O)c2cc(C3CC3)nn2-c2ccccc2)CC1 2.06%
CC1(C)Cc2cccc(OCC(=O)NCc3ccccc3)c2O1 0.208%
O=C(CCCn1c(=O)[nH]c2cc(Cl)ccc2c1=O)NCCN1CCN(c2ccccc2)CC1 -0.7%
Cc1c(C(=O)NCc2ccc(C#N)cc2)sc(=O)n1Cc1ccc(C(=O)N(C)C)cc1 1.14%
COc1ccc(NC(=O)CCCOc2ccc(C(C)=O)cc2)cc1S(=O)(=O)N1CCCCC1 1.57%
Cc1nc(C(=O)NCc2ccccc2)sc1C1(C)CC(c2cccnc2)=NO1 (stereo not drawn) -0.0404%
COC(=O)[C@@]12C[C@@H](CC(=O)NCCCCc3ccccc3)C(=O)N(Cc3ccccc3)C1=CCC(C)(C)C2 -1.89%
COc1cc(C(O)c2nc(-c3cnn(C)c3)cs2)ccc1F (stereo not drawn) -2.24%
CN(Cc1ccccc1)C(=O)[C@@H]1CCCN1C(=O)[C@@H]1CCCN1C(=O)c1c(F)cccc1F 1.37%
Cc1ccc2c(c1)c1ncn(Cc3ccc(F)cc3)c(=O)c1n2C 3.72%
CC(C)C[C@H]1CNC(=S)N1C[C@H]1CCCN1C[C@H](Cc1ccc(O)cc1)N1C[C@H](Cc2ccc(O)cc2)N(CC2CCCCC2)C1=S 1.83%
Cc1ccc(OCC(=O)Nc2ccc(Cl)c(-c3nc4ccccc4[nH]3)c2)cc1C 4.68%
O=C(c1cccs1)N1C[C@H](n2cc(C3CC3)nn2)[C@@H](O)C[C@@H]1c1ccccc1 0.507%
Cc1occc1C(=O)Nc1nnc(C2CCCCC2)s1 1.56%
COc1ccc(C(=O)Nc2ccccc2C(=O)N2CCN(c3ccccc3)CC2)cc1 -1.35%
COc1cc(/C=N/NC(=O)CNC(=O)c2ccncc2)ccc1OC(C)=O -0.766%
CC(=O)Nc1cccc(-c2cc3nc(NCc4cccnc4)n(C)c(=O)c3s2)c1 -19.5%
FC(F)(F)c1cccc(-c2nc3ccccc3n2C(c2ccccc2)c2nc3ccccc3[nH]2)c1 (stereo not drawn) 4.78%
CCOC(=O)C1C(C)C(C(C)(C)C)N(S(=O)(=O)c2ccc(C)cc2)C1c1ccccc1 (stereo not drawn) 0.713%
Cc1cccc(CN2CCN(C3CN(Cc4ccccc4)S(=O)(=O)C3)CC2)c1 (stereo not drawn) 1.14%
OC(Cc1ccc2ccccc2n1)c1ccc(Cl)c(Cl)c1 (stereo not drawn) -2.58%
CCc1nnc(SCC(=O)Nc2cc(OC)ccc2OC)nc1CC 0.955%
Cc1cccc(-c2cnc(C(O)c3cc(C)cc(C)c3)[nH]2)c1 (stereo not drawn) -1.64%
Cc1ccc(Sc2ccc(NC(=O)c3ccc(F)cc3)cc2C#N)cc1 4.22%

Potency, active:
COc1ccc(-n2nnnc2-c2nc3ccccc3s2)cc1 28.2 µM
Cc1occc1C(=O)Nc1nnc(-c2ccncc2)s1 31.6 µM
Cc1nc(N2CCOCC2)nc2c1CCCC2 28.2 µM
CCC(C)(C)C1CCC(=NNC(=O)c2ccc(Br)o2)CC1 (stereo not drawn) 25.1 µM
CCOC(=O)c1ccc(COC(=O)c2cc(=O)[nH]c3ccccc23)o1 15.8 µM
O=C(c1cncc(Br)c1)N1CCN(c2ccc([N+](=O)[O-])cc2)CC1 28.2 µM
CCN1CCN(C(=O)c2cc3cc4ccc(OC)cc4nc3s2)CC1 25.1 µM
CN1CCN(c2oc(-c3ccc(COc4ccc(Cl)cc4)o3)nc2C#N)CC1 35.5 µM
CCOC(=O)C1(C(F)(F)F)N=C(N(C)C)OC(N(C)C)=N1 15.8 µM
O=C(Cc1cccc2ccccc12)Nc1ccc2oc(-c3ccccc3)nc2c1 20 µM
COc1ccc(C2=Nc3cc(C)ccc3OC2)cc1 28.2 µM
CCOC(=O)COc1cc(OCC(=O)OCC)c2c(=O)cc(-c3ccccc3)oc2c1 28.2 µM
